In all, about 2,100 compounds went through this assay and about 1,700 (81%) were called active. So high a share suggests a set chosen from earlier hits. The list shows a part of the results. Measured potencies and affinities stand elsewhere. Inconclusive results are not listed. Values without a mark were called inactive. How the calls were made is not given here.
Each compound was assayed against Replicative DNA helicase DnaB (Mycobacterium tuberculosis (strain ATCC 25618 / H37Rv)) (UniProt P9WMR3) (assay: DnaB intein splicing inhibitors, dose response, biochemical, M. tuberculosis H37Rv, cell-free fluorescence (AID 449749)). Settings: series mostly up to 38 µM; activity change, negative = inhibition: at the top concentration.
Sequence of Replicative DNA helicase DnaB (Mycobacterium tuberculosis (strain ATCC 25618 / H37Rv)) (P9WMR3 whole entry, looked up): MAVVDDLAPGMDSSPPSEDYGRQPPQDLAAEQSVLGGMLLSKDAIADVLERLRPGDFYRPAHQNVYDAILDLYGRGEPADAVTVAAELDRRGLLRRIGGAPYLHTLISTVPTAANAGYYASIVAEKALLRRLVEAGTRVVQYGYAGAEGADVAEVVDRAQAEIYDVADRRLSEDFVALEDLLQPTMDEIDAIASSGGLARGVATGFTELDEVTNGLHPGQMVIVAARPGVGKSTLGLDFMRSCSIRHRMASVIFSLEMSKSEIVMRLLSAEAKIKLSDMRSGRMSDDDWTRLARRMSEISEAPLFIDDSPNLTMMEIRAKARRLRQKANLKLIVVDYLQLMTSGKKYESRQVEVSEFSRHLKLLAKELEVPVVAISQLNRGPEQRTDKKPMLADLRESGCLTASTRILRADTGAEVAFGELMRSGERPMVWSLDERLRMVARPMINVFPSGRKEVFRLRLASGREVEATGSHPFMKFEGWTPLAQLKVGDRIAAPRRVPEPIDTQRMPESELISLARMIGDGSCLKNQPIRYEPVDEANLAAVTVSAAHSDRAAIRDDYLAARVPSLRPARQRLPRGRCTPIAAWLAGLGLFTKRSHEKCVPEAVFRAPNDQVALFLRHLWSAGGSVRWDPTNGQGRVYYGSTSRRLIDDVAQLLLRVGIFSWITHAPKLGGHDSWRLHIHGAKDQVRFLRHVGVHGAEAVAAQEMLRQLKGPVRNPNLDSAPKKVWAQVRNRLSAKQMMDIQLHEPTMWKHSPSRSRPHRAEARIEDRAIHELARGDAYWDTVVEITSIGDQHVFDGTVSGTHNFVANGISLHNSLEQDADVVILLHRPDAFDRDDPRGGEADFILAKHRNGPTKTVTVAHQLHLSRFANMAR

Row | SMILES | activity change, negative = inhibition [%]
1 | OCCNC(=S)Nc1ccc2nsnc2c1 | 170
2 | CCCCNC(=O)c1c(N)n(Cc2ccc3c(c2)OCO3)c2nc3ccccc3nc12 | 83.3
3 | Cc1ccsc1C=Nc1ccc(O)cc1 | 66
4 | C=CCn1c(N)c(C(=O)Nc2cccc(C)c2)c2nc3ccccc3nc21 | 458
5 | CN1/C(=C/C(=O)c2nc(S(C)(=O)=O)ncc2Cl)C(C)(C)c2ccccc21 | 112
6 | ONc1cccnc1-n1nc(C(F)(F)F)cc1C(F)(F)F | 205
7 | CCCCCn1c(N)c(C(=O)NCc2cccs2)c2nc3ccccc3nc21 | 438
8 | O=[N+]([O-])c1cncc([N+](=O)[O-])c1Nc1cccc(O)c1 | 106
9 | CCOc1ccc2c(c1)-c1c(ssc1=S)C(C)(C)N2 | 32.7
